Among all 21,000 compounds or so, fewer than 10 showed an effect of 50% or more. Not all results are given here. Measured potencies and affinities stand elsewhere.
tested on: Acinetobacter baumannii; conditions: Concentration 20 uM; ASSAY_TEST Inhibition of Bacterial Growth; detection method Absorption (OD600); MEDIA CAMHB; plate type 384well; NBS; CORNING #3640; time 18 hr

Compound	Inhibition
O=C(CN1CCOCC1)Nc1ccc2ncnc(Nc3ccc(OCc4cccc(F)c4)c(Cl)c3)c2c1	8.91%
Cl.O=C(Nc1ccc(N2CCNCC2)nc1)c1oc(-c2ccccc2)nc1C(F)(F)F	4.8%

— ChEMBL document CHEMBL4513149, “CO-ADD screening of MMV (CH) - MMV compounds” (2021)
